# Measurements published in PubChem BioAssay (NCI).
# Compounds without any hit were thinned out: in the full panel of roughly 79,000, 15% have a hit. Values without a mark were called inactive. Active and inactive are the calls of the source. Cut-off read from the data, not from the text of the source: active = growth inhibition above about 70%; inactive = the rest. Where a SMILES comes first, the peptide text is derived from it. [ ]: non-standard residue; d: D form. ξ: configuration not given here. ξD = NC(CC(=O)O)C(=O)O
# How the values were obtained:
# [1] = NCI Yeast Anticancer Drug Screen. Data for the rad50 strain (AID 155);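 note: 0% = growth of vehicle-only cultures of the same strain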; conditions: S. cerevisiae rad50 strain growth inhibition, stronger effect = higher value
# How it was run: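 Relative growth inhibition (compound vs vehicle) was measured in yeast with a defined repair-gene alteration.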
# [2] = NCI Yeast Anticancer Drug Screen. Data for the mec2-1 strain (AID 157); conditions: S. cerevisiae mec2-1 strain, stronger effect = higher value
# How it was run: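 mec2-1 yeast strain, carrying an alteration in DNA damage repair or cell cycle control, was exposed to compounds; growth inhibition was measured relative to vehicle-treated controls.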
# [3] = NCI Yeast Anticancer Drug Screen. Data for the sgs1 mgt1 strain (AID 161);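 note: 0% = growth of cultures given vehicle only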; conditions: S. cerevisiae sgs1 mgt1 strain, stronger effect = higher value
# How it was run: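 Percent growth inhibition was derived by comparing compound-exposed mutant yeast with vehicle-exposed cultures. The strain carries alterations in DNA damage repair.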
# [4] = NCI Yeast Anticancer Drug Screen. Data for the cln2 rad14 strain (AID 165);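 note: 0% = growth equal to vehicle treated cultures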; conditions: S. cerevisiae cln2 rad14 strain, stronger effect = higher value
# How it was run: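 Yeast carrying cln2 and rad14 alterations (cell cycle control and DNA damage repair) were exposed to compounds. Growth inhibition was measured against vehicle-treated controls.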
# [5] = NCI Yeast Anticancer Drug Screen. Data for the bub3 strain (AID 167); conditions: S. cerevisiae bub3 mutant strain, stronger effect = higher value
# How it was run: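 Screening used yeast with an engineered genetic alteration affecting cell cycle control. Compound-exposed cultures were compared with vehicle cultures, and reduced growth was taken as inhibition.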
# [6] = NCI Yeast Anticancer Drug Screen. Data for the mlh1 rad18 strain (AID 175); conditions: S. cerevisiae mlh1 rad18 strain growth inhibition, stronger effect = higher value
# How it was run: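 Growth inhibition of the yeast strain was measured after compound exposure and expressed relative to vehicle-treated controls. The strain carries defined defects in DNA damage repair.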
# [7] = at 5.0 µM (retest, dose inferred, filed as 0.5)
# [8] = at 50.0 µM (retest, dose inferred, filed as 5.0)
Compound,"growth inhibition [1, 7]","growth inhibition [1, 8]",growth inhibition ([1]; at 50.0 µM),"growth inhibition [2, 7]","growth inhibition [2, 8]",growth inhibition ([2]; at 50.0 µM),"growth inhibition [3, 7]","growth inhibition [3, 8]",growth inhibition ([3]; at 50.0 µM),"growth inhibition [4, 7]","growth inhibition [4, 8]",growth inhibition ([4]; at 50.0 µM),"growth inhibition [5, 7]","growth inhibition [5, 8]",growth inhibition ([5]; at 50.0 µM),"growth inhibition [6, 7]","growth inhibition [6, 8]",growth inhibition ([6]; at 50.0 µM)
O=C(Cc1nc2cc(Cl)c(Cl)cc2nc1CC(=O)c1cccnc1)c1cccnc1,-7%,96% (active),96.3% (active),-17%,96% (active),98.2% (active),-12%,97% (active),92.6% (active),-5%,98% (active),94.3% (active),-1%,98% (active),95.4% (active),-2%,98% (active),97.8% (active)
COc1cc2c(c(OC)c1OC)-c1ccc(NCc3ccccc3)c(=O)cc1[C@@H](NC(C)=O)CC2,17%,96% (active),49%,9%,89% (active),80.8% (active),16%,98% (active),68.3%,18%,98% (active),73.7% (active),14%,88% (active),68.3%,16%,97% (active),-53.5%
Cc1ccc2c(c1)sc(-c1ccc(N(C)C)cc1)[n+]2C,42%,92% (active),90.7% (active),45%,96% (active),91.8% (active),45%,98% (active),91.8% (active),74% (active),98% (active),89.1% (active),67%,98% (active),90.8% (active),24%,86% (active),90.5% (active)
CC/C(=C(/CC)c1ccc(O)cc1)c1ccc(O)cc1,16%,99% (active),99% (active),6%,99% (active),98.8% (active),5%,100% (active),99.1% (active),39%,99% (active),98% (active),22%,63%,99.5% (active),13%,97% (active),99.2% (active)
Cn1c(COC(=O)NC2CCCCC2)c(COC(=O)NC2CCCCC2)c2ccc3cc(Cl)c(Cl)cc3c21,8%,31%,18.1%,-5%,8%,23.2%,-3%,29%,56.5%,15%,12%,49.2%,15%,30%,72.7% (active),9%,11%,21.8%
CCC1CCCCN1C(=S)N/N=C(\C)c1ccccn1 (configuration not stated),29%,98% (active),90.5% (active),19%,99% (active),94.1% (active),28%,99% (active),89.8% (active),21%,99% (active),91.7% (active),21%,99% (active),90% (active),23%,98% (active),90.5% (active)
C(=N\Nc1ccc2ccccc2n1)/c1ccccn1,49%,72% (active),90.7% (active),30%,78% (active),92.6% (active),46%,85% (active),93.1% (active),31%,63%,90.7% (active),44%,81% (active),92.3% (active),50%,87% (active),92.1% (active)
c1ccc(-c2cc3cc4ccccc4cn3c2)cc1,58%,93% (active),83.8% (active),43%,94% (active),83.8% (active),52%,97% (active),88.8% (active),35%,84% (active),82.8% (active),53%,97% (active),86.3% (active),61%,95% (active),86.7% (active)
COC(=O)c1ccc(=O)c2nc3/c(=C/O)c(O)cc(=O)c3[nH]c12,98% (active),92% (active),90% (active),99% (active),94% (active),92.1% (active),99% (active),97% (active),91.2% (active),96% (active),96% (active),89.3% (active),99% (active),96% (active),89.5% (active),99% (active),95% (active),39.5%
CCCCCCCCCCCCNCCCc1ccccc1,99% (active),98% (active),98.1% (active),100% (active),99% (active),99.2% (active),100% (active),99% (active),98.5% (active),99% (active),97% (active),98.8% (active),99% (active),99% (active),98% (active),99% (active),99% (active),98.5% (active)
O=C1C=CC(=O)N1c1ccc(O)cc1,15%,94% (active),96.3% (active),23%,98% (active),98.4% (active),18%,86% (active),94.1% (active),-1%,98% (active),98.3% (active),4%,97% (active),96.8% (active),11%,98% (active),91.8% (active)
CN(C)CCSC1=Nc2ccc(Cl)cc2C(c2ccccc2Cl)N(C)C1 (configuration not stated),8%,80% (active),96.7% (active),3%,47%,95.7% (active),3%,78% (active),88.3% (active),4%,27%,80.2% (active),0%,82% (active),97% (active),10%,84% (active),95.8% (active)
NC(=S)N/N=C/c1ncccc1O,-157%,-91%,24.4%,-50%,19%,80.2% (active),-63%,-30%,7.55%,-68%,-73%,-23.4%,-74%,-78%,-7.5%,-123%,-101%,21.4%
Oc1c(C(Nc2ccccc2)c2ccccc2)ccc2cccnc12 (configuration not stated),-5%,92% (active),96.9% (active),-2%,97% (active),81.2% (active),-4%,94% (active),99% (active),-4%,92% (active),96.2% (active),-8%,94% (active),84% (active),0%,92% (active),96% (active)
CCN(CC)CC(O)CNc1ccc(NCC2CO2)c2c1C(=O)c1ccccc1C2=O (configuration not stated),71% (active),76% (active),34.1%,23%,79% (active),25.6%,76% (active),84% (active),48.8%,49%,83% (active),56%,43%,59%,-36%,52%,74% (active),59%
NCC(=O)NC(CC(=O)O)C(=O)O (configuration not stated) (H-Gly-[ξD]-OH),-1%,10%,12.7%,-6%,-12%,9.15%,-10%,20%,13.2%,-2%,14%,1.05%,9%,9%,8.05%,8%,16%,32.2%
NC(=S)Nc1ccc2c(c1)Cc1ccccc1-2,2%,29%,64.5%,-4%,3%,-0.4%,2%,23%,59.9%,-5%,-10%,23.4%,0%,58%,47%,7%,38%,60.4%
N#C/C(=N\Nc1ccc(Cl)cc1)C(=O)C1CC1,59%,62%,86.4% (active),41%,46%,77.5% (active),58%,70% (active),85.7% (active),55%,55%,85.5% (active),51%,78% (active),77.4% (active),62%,69%,82% (active)
CC(C)(C)CC(C)(C)c1ccc(OCCOCCSC(=N)N)cc1,5%,99% (active),46.4%,-3%,100% (active),47%,23%,99% (active),40.1%,13%,99% (active),99.2% (active),5%,99% (active),99.5% (active),24%,98% (active),97.6% (active)
